# HP1b chromo inh: HP1-beta chromodomain-methylated histone interaction inhibition; AlphaScreen HP1-beta / biotin-H3K9me3 peptide binding; Potency, µM (top dose mostly 114 µM), without a hit: at the top dose activity change, negative = inhibition, actives largely listed as inhibitors; 0.56% of 390,000 active; AID 540317; also: potency is read from the fitted curve at half-maximal effect; nearly all actives have a fitted effect of over 70% in size
#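 HP1-beta protein (50 nM final) preincubated 30 min at room temperature with biotinylated H3(1-18)K9me3 peptide (50 nM) in PBS pH 7.4, 0.01% Tween-20, then compound added for 30 min. AlphaScreen streptavidin donor/nickel chelate acceptor beads (10 ug/mL final), 30 min dark, luminescence read.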
# G9a inh: blocks human histone lysine methyltransferase G9a | 8.8% of 350,000 active | Potency, µM (top dose mostly 102 µM), for the others: at the top dose activity, negative = inhibition, hits mostly inhibitors | Q96KQ7 | G9a H3K9 monomethylation, AlphaScreen, 2 h; also: potency is read from the fitted curve at half-maximal effect; % is scaled to controls: 0 for no effect and ±100 for the full control effect; nearly all actives have a fitted effect of over 75% in size
#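 Signal arises when biotinylated H3K9 peptide, once monomethylated, bridges streptavidin donor and antibody-captured acceptor beads. Enzyme at 20 nM was preincubated 15 min with test compounds; peptide 500 nM and SAM 20 uM then reacted for 2 h.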
# CtBP-E1A blk: CtBP/E1A binding inhibition | activity change, % (test concentration not listed) | 0.49% of 340,000 active | AlphaScreen GST-E1A/His-CtBP binding, 1536-well; hits give low values | AID 651724; in the data active = activity change below about -65%; inconclusive = mostly about -30% to -63%; also: % is scaled to controls: 0 for no effect and ±100 for the full control effect
#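 In 5 uL wells, 23 nL compound meets equimolar GST-E1A and His-CtBP (5X stock 125 nM each) for 2 h, 37 °C. Beads (5X, 50 ug/mL) then 1 h, 37 °C, dark.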
# JMJD2A Tudor: JMJD2A Tudor domain (human) inhibition; O75164; AlphaScreen JMJD2A-Tudor / H3K4me3 peptide binding; Potency, µM (top dose mostly 114 µM), without a hit: top-dose activity change, negative = inhibition, usual class: inhibitors; 4.4% of 390,000 active; AID 504339; also: potency is read from the fitted curve at half-maximal effect; % is scaled to controls: 0 for no effect and ±100 for the full control effect; nearly all actives have a fitted effect of over 50% in size
# BAZ2B inh: BAZ2B (human) inhibition | Potency, µM (highest dose often 114 µM), without a hit: at the top dose activity change, negative = inhibition, most hits filed as inhibitors | Q9UIF8 | 4.4% of 360,000 active | AlphaScreen BAZ2B-H3K14Ac peptide displacement; also: potency is read from the fitted curve at half-maximal effect; % is scaled to controls: 0 for no effect and ±100 for the full control effect; nearly all actives have a fitted effect of over 60% in size
#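 Complex of BAZ2B and biotin-H3K14Ac (50 nM apiece) forms over 30 min at RT, then faces library compounds up to 110 uM for another 30 min; AlphaScreen beads added, 20 min dark incubation, luminescence read.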
# Six1-Eya2 inh: Six1/Eya2 interaction inhibition | AID 651725 | 0.56% of 360,000 active | AlphaScreen GST-Six1/His-Eya2 binding, biochemical; hits give low values | activity change, % (concentration not given with the values); in the data active = activity change below about -65%; inconclusive = mostly about -30% to -63%; also: % is scaled to controls: 0 for no effect and ±100 for the full control effect
# Target sequence (O00167 whole entry, looked up): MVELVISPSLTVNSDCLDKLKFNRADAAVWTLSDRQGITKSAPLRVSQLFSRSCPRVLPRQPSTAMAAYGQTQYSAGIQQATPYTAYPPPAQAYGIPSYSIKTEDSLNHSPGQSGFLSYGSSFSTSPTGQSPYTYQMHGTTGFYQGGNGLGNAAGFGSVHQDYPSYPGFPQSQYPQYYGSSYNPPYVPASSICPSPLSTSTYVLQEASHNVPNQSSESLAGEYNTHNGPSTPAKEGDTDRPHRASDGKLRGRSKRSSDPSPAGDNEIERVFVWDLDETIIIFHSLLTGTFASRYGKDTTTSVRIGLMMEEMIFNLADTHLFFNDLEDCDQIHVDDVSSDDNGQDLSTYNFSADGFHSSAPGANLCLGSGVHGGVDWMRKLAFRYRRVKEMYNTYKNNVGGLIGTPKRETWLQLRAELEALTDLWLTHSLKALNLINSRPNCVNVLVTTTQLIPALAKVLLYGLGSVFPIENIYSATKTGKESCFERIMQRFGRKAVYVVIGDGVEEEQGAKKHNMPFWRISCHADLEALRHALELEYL
# Target sequence (Q15475 whole entry, looked up): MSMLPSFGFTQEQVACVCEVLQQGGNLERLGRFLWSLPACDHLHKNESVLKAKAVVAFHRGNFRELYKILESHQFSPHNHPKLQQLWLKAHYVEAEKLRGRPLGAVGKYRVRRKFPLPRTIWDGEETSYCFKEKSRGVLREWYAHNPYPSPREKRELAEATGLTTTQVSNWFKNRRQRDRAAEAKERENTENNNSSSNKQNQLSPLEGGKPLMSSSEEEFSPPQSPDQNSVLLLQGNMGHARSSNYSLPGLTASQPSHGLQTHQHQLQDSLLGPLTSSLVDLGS
#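 Homogeneous AlphaScreen proximity assay pairing GST-Six1 with His-tagged Eya2 (added as 5X mix: 250 nM and 500 nM) in 50 mM Tris pH 8.0, 300 mM NaCl, 1 mM TCEP. Glutathione donor and nickel acceptor beads; 1 h, 37 °C, dark.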
# * = called active by the depositor; ? = inconclusive; . = not tested or not shown; [ ] = remark or other dose. This is a sample that favours compounds with a hit; in the whole collection about 10% have one here. Unless noted, calls follow the shape of the dose curve; as a rule, active = well fitted inhibition curve with a large enough effect; inconclusive = small, poorly fitted or top-dose-only effect; inactive = no such curve, though single readings can be large or run the other way.
SMILES,HP1b chromo inh,G9a inh,CtBP-E1A blk,JMJD2A Tudor,BAZ2B inh,Six1-Eya2 inh
Cc1cccc2c(=O)cc(CSc3ccccc3NC(=O)c3cccc(Cl)c3)[nH]c12,23%[57 µM],-4%[59 µM],.,-10%,0%,.
CSc1nsc(SC)c1NC(=O)OCCc1ccccn1,25%,?,-1,-9%,4%,5
COc1ccc(N2CCN(S(=O)(=O)/C=C/c3ccccc3)CC2)cc1,8%,-31%,3,-24%,11%,0
Cc1c(C(=O)N2CCOCC2)oc2c1-c1nn(CC(=O)NCc3ccccc3)cc1CC2,8%,-9%[59 µM],.,-22%,?,.
Cn1c(SCC(=O)c2ccccc2)nnc1-c1ccccn1,38%,-2%,0,-9%,79µM*,-15
O=c1c2ccccc2nc(-c2ccccc2O)n1Cc1ccccc1,.,.,.,79µM*,.,.
CC(=O)N1N=C(c2cccc([N+](=O)[O-])c2)OC1c1ccc(Br)cc1 (stereo not given),-11%,45µM*,.,?,?,-1
O=C(COc1ncnc2ccc(Br)cc12)N1CCOCC1,20%,1.1µM*,-5,-13%,-22%,7
CCOC(=O)C1=C(CS(=O)(=O)c2ccc(F)c(C)c2)NC(=O)NC1c1ccc(F)c(F)c1 (stereo not given),14%,4%[59 µM],.,-25%,-6%,.
CCc1ccc2c(c1)c(N=NC1=NC(=O)CS1)c(O)n2CC,-7%,-17%[0.501 µM],1,?,50µM*,5
CN(C)S(=O)(=O)N1CCC(Oc2ccc(C(=O)N3CCCCCC3)cc2)CC1,.,.,-5,.,.,2
COc1ccc2c(c1)C=C(CN1CCN(Cc3ccccc3C)C(CCO)C1)CO2 (stereo not given),-30%,?,-20,50µM*,?,-15
Fc1ccc(-c2cc(-c3nc(-c4cccc(Cl)c4)no3)[nH]n2)cc1,-1%,10%[59 µM],.,-17%,2%,.
O=C(NCc1cccc(F)c1)c1ccc(-n2cnc3cccnc32)cc1,6%,-7%[59 µM],.,-20%,-16%,.
COc1ccccc1CNC(=O)CCCCn1c(=O)c2ccccc2n(CC(=O)Nc2cccc(Cl)c2)c1=O,21%,-20%[59 µM],.,-12%,-14%,.
O=C1CSC(=S)N1Cc1cccnc1,?,?,-6,?,40µM*,-2
c1ccc(C2=NNC(c3ccccn3)=NN2)nc1,49%,32µM*,-80*,7.1µM*,2.8µM*,-71*
CCOC(=O)CN1CC23C=CC(O2)C(C(=O)NCc2ccc(C)cc2)C3C1=O (stereo not given),33%,35µM*,2,2%,-18%,2
COc1cccc(CN2CCNC(=O)C2CC(=O)NCCn2ccc3ccccc32)c1OC (stereo not given),12%,40µM*,.,?,?,-8
CC(=O)N1N=C(c2cccc([N+](=O)[O-])c2)OC1c1ccc(Cl)cc1Cl (stereo not given),-19%,-24%,?,?,?,?
COc1ccc(-c2nc3cnc(N4CCNCC4)nc3n(CCc3ccccc3)c2=O)cc1,.,9%[12.7 µM],.,.,.,.
COc1ccc(Cn2c(C(=O)O)c(CNCC(C)c3ccccc3)c3ccc(OC)cc32)cc1 (stereo not given),-9%,-8%[59 µM],.,?,?,.
CCCCCCCCCCCCCCCC[n+]1cccc2ccccc21,-13%,6.3µM*,-8,?,50µM*,-29
CCOC(=O)c1c(C)[nH]c(C)c1S(=O)(=O)NCC(=O)NCc1cccc(Br)c1,14%,-1%[59 µM],.,-18%,-19%,.
COc1ccc(OC)c(Nc2ncnc3c2nc2n3CCCC2)c1,31%,-7%[59 µM],.,-16%,-15%,.
COC(=O)c1ccccc1NC(=O)C1CCCN(c2nnc(C)c3c(C)n(-c4ccccc4)nc23)C1 (stereo not given),41%,?,.,-3%,79µM*,.
Cc1nn(C(=O)c2cccc(F)c2)c(C)c1S(=O)(=O)N1CCOCC1,41%[57 µM],-6%[59 µM],.,5%,3%,.
CCOC(=O)C1=C(CN2CCC(C)CC2)NC(=O)NC1c1ccc(F)cc1 (stereo not given),17%,9%[59 µM],.,-11%,2%,.
O=C(O)CCc1ccc(-c2cccs2)n1NC(=O)c1ccc(Cl)cc1Cl,-2%,56µM*,-25,-30%,-37%,-20

# High-throughput results deposited in PubChem by National Center for Advancing Translational Sciences (NCATS).
